For some assays here: Results with a measured potency or affinity are listed apart.
Key:
Parameters in all cases: scale not given: direction of the effect not stated beside the values
[1] = target: Protein translocase subunit SecA (Escherichia coli (strain K12)) (UniProt P10408); assay: Assay to Identify E. coli SecA ATPase Inhibitors; format: functional; conditions: 30 µM
[2] = target: T1, Ubiquitin-activating enzyme e1, putative (Leishmania donovani (strain BPK282A1)) (UniProt E9BSI1); assay: Leishmania donovani Ubiquitin Activating Enzyme (LdE1); format: functional; conditions: 30 µM
T1 sequence (whole entry): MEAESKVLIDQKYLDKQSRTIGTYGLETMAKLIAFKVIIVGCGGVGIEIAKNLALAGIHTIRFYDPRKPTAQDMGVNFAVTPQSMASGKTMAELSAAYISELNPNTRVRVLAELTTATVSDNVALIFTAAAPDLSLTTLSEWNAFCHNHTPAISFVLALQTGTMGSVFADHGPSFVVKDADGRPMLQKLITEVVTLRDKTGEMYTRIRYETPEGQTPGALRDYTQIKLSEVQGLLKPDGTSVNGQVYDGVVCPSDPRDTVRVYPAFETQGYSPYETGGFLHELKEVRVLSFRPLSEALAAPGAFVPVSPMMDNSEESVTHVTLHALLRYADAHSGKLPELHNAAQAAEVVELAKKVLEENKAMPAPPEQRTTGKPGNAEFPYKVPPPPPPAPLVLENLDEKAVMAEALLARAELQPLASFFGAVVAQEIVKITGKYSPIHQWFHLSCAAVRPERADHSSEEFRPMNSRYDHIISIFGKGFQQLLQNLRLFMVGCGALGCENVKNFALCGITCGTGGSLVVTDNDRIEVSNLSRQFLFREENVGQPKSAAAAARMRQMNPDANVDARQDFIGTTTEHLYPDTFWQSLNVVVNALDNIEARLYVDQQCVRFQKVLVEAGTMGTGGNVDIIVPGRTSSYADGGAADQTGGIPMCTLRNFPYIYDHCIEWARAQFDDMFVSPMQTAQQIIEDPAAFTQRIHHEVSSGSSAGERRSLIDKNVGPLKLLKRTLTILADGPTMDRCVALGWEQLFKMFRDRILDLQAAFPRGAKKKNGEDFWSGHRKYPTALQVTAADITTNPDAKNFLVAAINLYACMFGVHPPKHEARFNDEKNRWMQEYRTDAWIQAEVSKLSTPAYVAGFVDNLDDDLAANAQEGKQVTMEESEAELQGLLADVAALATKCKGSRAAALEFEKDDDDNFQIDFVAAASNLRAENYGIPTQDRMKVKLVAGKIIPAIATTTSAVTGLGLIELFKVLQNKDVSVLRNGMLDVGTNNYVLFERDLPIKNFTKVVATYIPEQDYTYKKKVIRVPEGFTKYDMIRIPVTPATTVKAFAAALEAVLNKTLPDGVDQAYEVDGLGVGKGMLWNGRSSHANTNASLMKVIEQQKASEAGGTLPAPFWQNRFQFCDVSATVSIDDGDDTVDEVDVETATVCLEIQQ

[3] = target: AMP-activated protein kinase, AMPK (Homo sapiens) (UniProt P54646+O43741+P54619+Q9UGJ0+Q9Y478+Q13131+Q9UGI9); assay: AMP-dependent Kinase enzyme assay. An in vitro enzyme assay that detects ADP turnover that is directly proportional to AMPK activity. This uses naive AMPK that is activated during the assay with MK-8722; format: functional; conditions: 30 µM
[4] = target: Sialic acid-binding Ig-like lectin 9 (Homo sapiens) (UniProt Q9Y336); assay: Hs-Siglec9 ALPHAscreen SOP 20170721; conditions: 10 µM
[5] = system: Trypanosoma cruzi; assay: Trypanosoma cruzi phosphomannomutase and mannose-1-phosphate guanylyltransferase assay; format: functional; conditions: 10 µM
[6] = target: T2, Arginase-2, mitochondrial (Homo sapiens) (UniProt P78540); assay: in vitro enzyme assay to detect the production of urea directly proportional to the activity of Arginase II; format: functional; conditions: 33.3 µM; also: in the data most compounds retested in dose-response had high values
T2 sequence (whole entry): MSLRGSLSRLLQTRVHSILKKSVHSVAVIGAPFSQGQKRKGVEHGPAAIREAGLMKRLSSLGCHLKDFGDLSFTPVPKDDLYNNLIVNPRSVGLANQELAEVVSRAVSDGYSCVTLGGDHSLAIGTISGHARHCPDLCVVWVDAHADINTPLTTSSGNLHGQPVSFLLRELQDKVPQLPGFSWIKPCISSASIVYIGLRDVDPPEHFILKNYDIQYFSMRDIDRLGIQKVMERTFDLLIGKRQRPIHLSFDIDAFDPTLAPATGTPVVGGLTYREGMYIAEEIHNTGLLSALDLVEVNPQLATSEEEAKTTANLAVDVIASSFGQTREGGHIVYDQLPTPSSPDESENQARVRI

[7] = target: T3, Proteasome subunit beta (Trypanosoma cruzi) (UniProt O96673); assay: Trypanosoma cruzi proteasome chymotrypsin-like activity (TcProtChymo) assay.; also: in the data most compounds retested in dose-response had high values; format: functional; conditions: 9.37 µM
T3 sequence (whole entry): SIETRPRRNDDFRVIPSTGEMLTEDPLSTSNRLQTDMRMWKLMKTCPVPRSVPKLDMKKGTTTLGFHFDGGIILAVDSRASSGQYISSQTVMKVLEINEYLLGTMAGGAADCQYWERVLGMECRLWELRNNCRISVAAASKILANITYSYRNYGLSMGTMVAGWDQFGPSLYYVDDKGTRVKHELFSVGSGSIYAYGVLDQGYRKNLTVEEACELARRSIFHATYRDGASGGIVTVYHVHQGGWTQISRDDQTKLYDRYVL

[8] = species on record: Homo sapiens; assay: To identify inhibition of the IFN signalling (Jak-Stat) pathway via expression of an eGFP reporter gene under the control of an IFN-stimulated response element (ISRE) containing MxA promoter.; format: functional; conditions: 30 µM
[9] = target: T4, Tyrosyl-tRNA synthetase, putative (Trypanosoma cruzi (strain CL Brener)) (UniProt Q4DSP6); assay: Trypanosoma cruzi tyrosyl tRNA synthetase (TcYRS) _High Tyrosine SOP; format: functional; conditions: 30 µM; also: in the data most compounds retested in dose-response had high values
T4 sequence (whole entry): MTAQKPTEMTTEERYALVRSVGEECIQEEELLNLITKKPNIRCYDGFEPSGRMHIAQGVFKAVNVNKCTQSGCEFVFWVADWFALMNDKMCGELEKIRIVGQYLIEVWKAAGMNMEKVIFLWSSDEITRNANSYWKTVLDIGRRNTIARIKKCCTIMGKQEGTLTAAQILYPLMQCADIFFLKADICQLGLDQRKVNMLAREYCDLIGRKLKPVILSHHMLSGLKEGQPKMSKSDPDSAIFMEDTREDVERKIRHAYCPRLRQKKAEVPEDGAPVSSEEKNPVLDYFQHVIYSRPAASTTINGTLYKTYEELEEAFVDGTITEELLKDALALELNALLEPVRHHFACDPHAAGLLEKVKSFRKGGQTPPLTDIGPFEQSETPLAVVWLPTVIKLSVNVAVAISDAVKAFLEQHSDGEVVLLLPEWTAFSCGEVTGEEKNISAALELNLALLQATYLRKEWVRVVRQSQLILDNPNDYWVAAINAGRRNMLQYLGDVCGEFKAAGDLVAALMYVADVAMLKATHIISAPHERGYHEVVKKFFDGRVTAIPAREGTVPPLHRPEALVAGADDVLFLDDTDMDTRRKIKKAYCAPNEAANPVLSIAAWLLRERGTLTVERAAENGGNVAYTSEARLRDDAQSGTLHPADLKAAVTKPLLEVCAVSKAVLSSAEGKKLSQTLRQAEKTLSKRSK

[10] = target: T4, Tyrosyl-tRNA synthetase, putative (Trypanosoma cruzi (strain CL Brener)); assay: Trypanosoma cruzi tyrosyl tRNA synthetase (TcYRS) SOP; format: functional; conditions: 30 µM
[11] = target: Chromo domain-containing protein 1 (Saccharomyces cerevisiae (strain ATCC 204508 / S288c) (Baker's yeast)) (UniProt P32657); assay: ScCHD-1 Enzyme Inhibition Assay; format: functional; conditions: 30 µM; also: in the data most compounds retested in dose-response had high values
Chromo domain-containing protein 1 (Saccharomyces cerevisiae (strain ATCC 204508 / S288c) (Baker's yeast)), sequence (P32657 whole entry, the tested form may be a part): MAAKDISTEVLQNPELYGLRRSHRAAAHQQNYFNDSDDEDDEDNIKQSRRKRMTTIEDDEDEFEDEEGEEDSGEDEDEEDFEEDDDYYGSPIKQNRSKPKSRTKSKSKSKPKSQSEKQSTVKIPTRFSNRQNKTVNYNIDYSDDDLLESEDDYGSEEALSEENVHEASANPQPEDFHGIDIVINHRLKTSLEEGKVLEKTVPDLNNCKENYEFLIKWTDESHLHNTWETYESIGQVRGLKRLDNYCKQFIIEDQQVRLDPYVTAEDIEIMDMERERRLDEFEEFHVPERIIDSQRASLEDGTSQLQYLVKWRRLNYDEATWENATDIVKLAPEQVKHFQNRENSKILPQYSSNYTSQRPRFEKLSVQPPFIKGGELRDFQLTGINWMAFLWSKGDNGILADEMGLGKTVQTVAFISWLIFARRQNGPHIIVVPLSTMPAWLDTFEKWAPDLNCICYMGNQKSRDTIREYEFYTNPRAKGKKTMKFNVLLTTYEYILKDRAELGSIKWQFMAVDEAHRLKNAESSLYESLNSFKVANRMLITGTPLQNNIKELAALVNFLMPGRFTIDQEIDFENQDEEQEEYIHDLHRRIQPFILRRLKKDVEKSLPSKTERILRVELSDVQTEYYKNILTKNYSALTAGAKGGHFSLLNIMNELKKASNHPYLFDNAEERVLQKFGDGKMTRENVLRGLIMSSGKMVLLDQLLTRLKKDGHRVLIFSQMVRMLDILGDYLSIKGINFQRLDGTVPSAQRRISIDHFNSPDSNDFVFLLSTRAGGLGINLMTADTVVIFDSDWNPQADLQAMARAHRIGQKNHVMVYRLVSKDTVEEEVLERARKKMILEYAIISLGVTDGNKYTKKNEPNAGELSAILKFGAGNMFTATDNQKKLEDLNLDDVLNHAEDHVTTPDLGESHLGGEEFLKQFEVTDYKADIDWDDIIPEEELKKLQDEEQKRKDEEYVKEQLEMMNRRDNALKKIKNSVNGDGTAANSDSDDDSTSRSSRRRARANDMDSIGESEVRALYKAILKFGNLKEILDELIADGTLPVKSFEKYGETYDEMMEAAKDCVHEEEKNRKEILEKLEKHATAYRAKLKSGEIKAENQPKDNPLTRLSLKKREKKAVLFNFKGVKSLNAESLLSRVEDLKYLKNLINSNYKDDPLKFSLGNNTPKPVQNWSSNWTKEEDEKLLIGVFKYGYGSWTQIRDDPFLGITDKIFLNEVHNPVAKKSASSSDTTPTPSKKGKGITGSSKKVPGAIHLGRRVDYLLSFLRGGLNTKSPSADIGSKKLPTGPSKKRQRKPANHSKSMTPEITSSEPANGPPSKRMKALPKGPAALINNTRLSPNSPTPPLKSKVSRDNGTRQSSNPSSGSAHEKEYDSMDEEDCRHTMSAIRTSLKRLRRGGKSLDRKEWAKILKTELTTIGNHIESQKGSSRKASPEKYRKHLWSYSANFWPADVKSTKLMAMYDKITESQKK

Sialic acid-binding Ig-like lectin 9 (Homo sapiens), sequence (Q9Y336 whole entry): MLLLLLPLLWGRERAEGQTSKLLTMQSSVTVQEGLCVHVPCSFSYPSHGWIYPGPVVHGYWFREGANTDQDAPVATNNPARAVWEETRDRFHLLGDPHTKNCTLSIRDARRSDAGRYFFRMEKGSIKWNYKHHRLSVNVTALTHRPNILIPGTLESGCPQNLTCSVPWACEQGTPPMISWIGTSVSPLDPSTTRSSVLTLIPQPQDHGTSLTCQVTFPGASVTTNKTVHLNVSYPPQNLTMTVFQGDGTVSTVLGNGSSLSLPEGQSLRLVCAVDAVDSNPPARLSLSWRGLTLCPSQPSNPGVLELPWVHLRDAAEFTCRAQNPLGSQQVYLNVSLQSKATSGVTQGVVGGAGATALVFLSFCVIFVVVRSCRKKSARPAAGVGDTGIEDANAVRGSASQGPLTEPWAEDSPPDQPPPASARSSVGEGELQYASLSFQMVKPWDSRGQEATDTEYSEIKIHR
Protein translocase subunit SecA (Escherichia coli (strain K12)), sequence (P10408 whole entry): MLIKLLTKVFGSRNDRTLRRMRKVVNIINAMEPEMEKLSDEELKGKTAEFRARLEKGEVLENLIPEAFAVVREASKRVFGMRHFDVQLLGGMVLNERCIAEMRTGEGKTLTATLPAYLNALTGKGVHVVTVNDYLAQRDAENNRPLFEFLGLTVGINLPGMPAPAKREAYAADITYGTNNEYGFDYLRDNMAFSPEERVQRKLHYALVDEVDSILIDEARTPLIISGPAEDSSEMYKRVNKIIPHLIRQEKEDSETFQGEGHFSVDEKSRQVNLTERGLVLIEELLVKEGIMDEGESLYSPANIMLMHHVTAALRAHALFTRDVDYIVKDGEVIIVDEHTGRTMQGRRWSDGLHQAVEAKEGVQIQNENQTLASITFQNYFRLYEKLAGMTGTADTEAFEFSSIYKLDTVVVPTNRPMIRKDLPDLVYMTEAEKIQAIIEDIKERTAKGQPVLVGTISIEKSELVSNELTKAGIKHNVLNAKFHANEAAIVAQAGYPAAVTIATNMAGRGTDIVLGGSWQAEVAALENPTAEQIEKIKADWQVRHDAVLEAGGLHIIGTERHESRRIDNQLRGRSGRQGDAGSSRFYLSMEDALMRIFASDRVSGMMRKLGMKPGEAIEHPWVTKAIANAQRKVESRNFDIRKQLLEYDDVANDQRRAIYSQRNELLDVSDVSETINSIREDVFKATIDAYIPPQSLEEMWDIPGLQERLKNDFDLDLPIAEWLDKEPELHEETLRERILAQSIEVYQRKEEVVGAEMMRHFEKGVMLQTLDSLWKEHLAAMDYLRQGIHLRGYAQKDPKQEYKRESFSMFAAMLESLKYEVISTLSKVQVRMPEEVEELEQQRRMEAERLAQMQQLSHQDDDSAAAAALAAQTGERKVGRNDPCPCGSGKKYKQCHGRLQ

Structure (SMILES) | Percent Effect [1] [%] | Percent Effect [2] [%] | Percent Effect [3] [%] | Percent Effect [4] [%] | Percent Effect [5] [%] | Percent Effect [6] [%] | Percent Effect [7] [%] | Percent Effect [8] [%] | Percent Effect [9] [%] | Percent Effect [10] [%] | Percent Effect [11] [%]
Cc1cnnn1Cc1ncn2c1CN(Cc1cccs1)CCC2 | -5.14 | 2.7 | -2.96 | -6.54 | -5.18 | -0.955 | 15.3 | 14.8 | 2.16 | 5.13 | -3.69
CN(C)C(=O)N1CCN(Cc2ccccc2)[C@@H]2CS(=O)(=O)C[C@@H]21 | -0.429 | 2.7 | -4.73 | 3.84 | 4.25 | -1.43 | 10.9 | 4.04 | 7.94 | 17.1 | -3.7
Nc1nccc(N2CCCC(CO)(CCOc3ccccc3)C2)n1 (stereo unspecified) | -4.62 | 2.6 | -0.596 | 19 | 8.75 | -13.8 | 15.3 | 41.9 | 7.53 | 13.6 | -3.14
COc1cc2cc(C(=O)O)n(C)c2cc1OC | -4.26 | -4 | 7.45 | 10.6 | -0.982 | -10 | 9.61 | -15.2 | 4.23 | 0 | -6.18
CCN(CC(=O)NC(C)C)S(=O)(=O)N1CCC(C)C1 (stereo unspecified) | -2.1 | 0 | -2.33 | -4.69 | 2.05 | 1.24 | 5.24 | -14.3 | 1.07 | 6.17 | -6.4
CC(C)c1nc(C(=O)N2CCOCC2CC(=O)c2ccco2)c[nH]1 (stereo unspecified) | 2.93 | -2.63 | 4.64 | 2.67 | 0.682 | 0 | 8.92 | -8.33 | 5.32 | 0 | 1.37
COc1ccc(CCN2CCN(C(=O)c3scnc3C)CC2)cc1 | -2.7 | 10.5 | 2.58 | 0.569 | 3.8 | -3.55 | 16 | -22.1 | 6.38 | 10.4 | -3.62
CC(=O)N(Cc1ncc(C(C)C)o1)C1CCN(Cc2ncc[nH]2)C1 (stereo unspecified) | -1 | 10.8 | -3.5 | -1.85 | 3.99 | -3.14 | 5.21 | 6.45 | 13.9 | 25.6 | -5.05
CCNc1cc2c(nn1)CCN(C(=O)c1ccc3cc[nH]c3c1)C2 | -5.7 | 5.26 | 1.7 | 1.43 | 6.96 | -2.3 | 1.34 | -2.63 | 8.33 | 19.5 | -7.29
O=S1(=O)C[C@@H]2[C@H](C1)N(Cc1ncc[nH]1)CCN2CC1CC1 | -2.38 | 0 | -1.5 | -1.31 | -3.28 | 1.43 | 3.45 | 1.15 | 5.82 | 14.6 | -2.92
c1ncn(CC2CN(CC3CCCC3)CCO2)n1 (stereo unspecified) | -3.42 | 11.4 | -1.94 | -0.971 | -1.54 | 6.24 | 11.8 | 10.9 | 0 | 7.59 | -14
COCCNc1nc2c(c(NCc3ccncc3)n1)CCNCC2 | 1.06 | 0 | -4.61 | 0.0545 | 3.28 | -3.81 | 13.8 | 5.66 | 5.82 | 7.32 | -2.76
c1ccc(CCCN2CC(n3cccn3)C2)cc1 | 0.15 | 2.7 | -2.18 | -4.46 | 5.48 | -2.03 | 14.7 | 25.9 | 7.92 | 23.2 | -5.99
Cc1cnn(CC2CCCCN2Cc2nc(N)c3ccccc3n2)c1 (stereo unspecified) | -5.11 | 10.1 | -4.6 | 5.93 | 8.78 | 0 | 12.2 | -0.892 | 14.3 | 21.5 | -8.03
Cc1nc(C)n(CC2CN(c3ccc(C#N)cn3)CCO2)n1 (stereo unspecified) | -4.11 | 10.5 | -4.42 | 10.3 | 5.88 | 1.44 | 6.51 | -2.74 | 6.4 | 18.5 | -3.17
CC(C)(C)c1ccc(C2(C(=O)NCCS(N)(=O)=O)CC2)cc1 | -3.83 | 10.4 | 1.16 | 8.65 | 3.25 | -422 | 8.98 | 10.7 | 3.23 | 11.1 | -4.35
